Screening results (PubChem BioAssay)
Compounds with a hit are over-represented: about 3.5% of the library has one in this group of screens.
TROY signal inh – inhibitors of TROY-driven NF-kB signaling, primary screen, Q293 LMP1-TROYcd cells, NF-kB luciferase, uHTS; inhibition, % at 10 µM; actives 0.98% (n = 360,000); AID 1347056, 2019; Q293 LMP1-TROYcd NF-kB luciferase reporter, 4 h;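 active means compounds whose plate-normalised and pattern-corrected inhibition of the luciferase reporter signal at the single screening dose is 50% or more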
Platelet DG rel – inhibitors of platelet dense granule secretion, primary screen, cell-based, MLPCN, human platelets; inhibition, %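 (compounds screened at 7.5 µM in platelet-rich plasma)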; actives 0.22% (n = 300,000); AID 1663, 2009; human platelet-rich plasma, SFLLRN dense granule ATP release, luminescence;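 active means mean replicate score, as percent of positive control, at or above 50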
PPC-1+TRAIL kill – compounds killing PPC-1 cancer cells with TRAIL present, primary screen, TRAIL potentiator project, ATPLite luminescence, uHTS | actives 0.41% (n = 220,000) | PPC-1 cells + TRAIL, ATPLite viability luminescence | cell killing (% activity), % at 4 µM or 5 µM;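 active means cell killing above 50% in the first pass at 4 µM, then a duplicate retest at 5 µM averaging 50% or more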
TRAIL sens C8 – viability loss with TRAIL in NB7+C8 cells, primary screen, TRAIL sensitizer project, cell-based, ATPlite luminescence | inhibition (viability loss, TRAIL sensitization), % at 10 µM | actives 1% (n = 360,000);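 active means compounds causing at least 50% loss of cell viability in the single-dose screen, relative to plate controls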
TWEAK Fn14 block – inhibitors of TWEAK-Fn14 signaling, primary screen, luciferase reporter cells, uHTS. actives 2% (n = 360,000). TWEAK-stimulated Fn14 reporter cells, luciferase luminescence, 8 h. inhibition, % at 10 µM; in the data active means inhibition above about 50%
HSP90 refold inh – HSP90 inhibitors, primary screen, cell lysate, luminescence; Rabbit reticulocyte lysate, luciferase refolding luminescence, 3 h; inhibition, % at 5.6 µM; actives 0.91% (n = 290,000);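 active means inhibition above the screen-wide mean plus 3 SD, computed separately per campaign, cut at about 16% in these data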;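 further: inhibitors lower the luminescence because luciferase stays unfolded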
Large screens that a line does not name were inactive.

COc1cc(CNC(=O)CCn2nc(C)c3c(C)n(-c4ccccc4)nc3c2=O)cc(OC)c1OC	none (no result: PPC-1+TRAIL kill)
CC1=C(C(=O)OCc2ccccc2)C(c2cccc([N+](=O)[O-])c2)NC(=O)N1 (stereo not given)	none (no result: PPC-1+TRAIL kill)
COc1ccccc1N(CC(=O)Nc1ccc2c(c1)OCO2)S(=O)(=O)c1ccccc1	none
COc1ccc(Nc2ncc(C(=O)N3CCC(C(N)=O)CC3)c3ccccc23)cc1	none
Cc1ccccc1C1CC(c2ccccc2OC(F)F)Nc2ncnn21 (stereo not given)	none
CCOC(=O)c1ccc(NC(=O)c2c(NC(=O)CCC(=O)O)sc3c2CCCCC3)cc1	TWEAK Fn14 block 73.7
COc1cccc(/C=N/Nc2ccc(C(=O)O)cc2)c1O	TROY signal inh 83.8, Platelet DG rel 95.3, TRAIL sens C8 55.9, TWEAK Fn14 block 103.3, HSP90 refold inh 95.2
CC1CCN(c2ccc(-c3ccc(NC(=O)C(F)(F)F)cc3)nn2)CC1	TRAIL sens C8 88.6, TWEAK Fn14 block 62.2 (no result: PPC-1+TRAIL kill)
CCCCOc1ccc(-c2cnc3ccccc3n2)cc1	TROY signal inh 52, TWEAK Fn14 block 79
COc1ccc(/C=C/C2=Nc3ccccc3NC(C)(C)C2)cc1OC	none
CCn1nc(C(=O)NCCc2ccc(S(N)(=O)=O)cc2)c2ccccc2c1=O	TRAIL sens C8 47.2
COc1cccc(-c2nnc3sc(C4CCCCC4)nn23)c1	TROY signal inh 51.5, TWEAK Fn14 block 64.4
COC(=O)N/N=C/c1c(C)c(C(=O)c2ccc(F)cc2)n2ccccc12	none
CCN1CCN(c2sc(S(C)(=O)=O)nc2S(=O)(=O)c2ccc(C)cc2)CC1	none (no result: PPC-1+TRAIL kill)
COC(=O)c1ccccc1NC(=O)c1ccccc1OC	none
COc1cc(C=c2c3ccccc3n3c2cc(-c2ccccc2)[n+]3C)cc(OC)c1OC	none (no result: Platelet DG rel, PPC-1+TRAIL kill, HSP90 refold inh)
CCCC(C(=O)NNC(=O)c1ccncc1)c1ccccc1 (stereo not given)	none (no result: Platelet DG rel, PPC-1+TRAIL kill, HSP90 refold inh)
O=C(c1cc(-c2ccc(Cl)cc2)on1)N1CCCCCC1	none (no result: PPC-1+TRAIL kill)
CC#CC#Cc1cccc(=O)o1	none
COc1ccc(-c2cc(=O)oc3cc(OC(=O)C4CCCCC4)c(Cl)cc23)cc1	TROY signal inh 58, TWEAK Fn14 block 84
O=c1[nH]c(SCc2ccccc2)nc2c1sc1ccccc12	none
CCc1c(C)sc(NC(=O)c2noc(C)c2[N+](=O)[O-])c1C#N	none
CN=c1scc(C)n1/N=C/c1ccc2c(c1)OCO2	TRAIL sens C8 61, TWEAK Fn14 block 53
COc1ccc(NC(=O)CCC(=O)c2cccs2)c(OC)c1	TWEAK Fn14 block 57 (no result: PPC-1+TRAIL kill)
C/C(=N\NC(=O)C1(C)CC1(Br)Br)c1ccc(NC(=O)c2ccc(C)o2)cc1 (stereo not given)	Platelet DG rel inconclusive
Fc1cccc(-c2cc3nc4c(c(N5CCOCC5)n3n2)CCCC4)c1	none
NC(=O)C1CCN(c2nc(-c3cccs3)cs2)CC1	none (no result: Platelet DG rel, PPC-1+TRAIL kill, HSP90 refold inh)
O=C(Nc1ccc(N2CCN(C(=O)c3ccco3)CC2)c(Cl)c1)c1cc2ccccc2o1	TROY signal inh 72, TRAIL sens C8 61, TWEAK Fn14 block 97
Cc1c(O)ccc2c(-c3ccccc3)cc(=O)oc12	none (no result: PPC-1+TRAIL kill)
Cc1ccc(C(=O)Oc2cc(C)n(C)c(=O)c2)cc1	TWEAK Fn14 block 54.0
Cc1ccc(NC(=O)CCN2CCN(CCO)CC2)cc1	none (no result: Platelet DG rel, PPC-1+TRAIL kill, HSP90 refold inh)
O=c1cc(-c2ccccc2)nc2cc(-c3ccc(F)cc3)[nH]n12	TRAIL sens C8 56 (no result: PPC-1+TRAIL kill, HSP90 refold inh)
CC1C/C(=C/c2ccccn2)C(=O)/C(=C/c2ccccn2)C1 (stereo not given)	TWEAK Fn14 block 64
CCCCCCCCCCOC(=O)Cn1c(COc2ccccc2)[n+](C)c2ccccc21	TWEAK Fn14 block 70.3 (no result: PPC-1+TRAIL kill)
COc1cc(/C=N/NC(N)=O)c(Br)cc1OCC(=O)Nc1ccccc1C	Platelet DG rel 80
COC(=O)N1C(=O)[C@](CC(C)C)(c2ccccc2)N1C(=O)OC	none (no result: PPC-1+TRAIL kill)
